Screening results as filed in PubChem.
In the library only some 4.5% were active in any assay of this set; here they are far more common.
hgDAF12 agonist = agonists of H. glycines DAF-12 nuclear receptor; HEK293 GAL4-hgDAF12 UAS-luciferase reporter, agonist luminescence; normalized to butyrate control; activation, % at 6.8 µM; AID 687014; 370,000 tested, 1.8% active;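 active = activation above a cutoff set at the mean of all screened compounds plus 3 SD, cut at about 10% in these data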;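 note: 0% = DMSO wells and 100% = sodium butyrate wells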
DAX1 inh-1 = inhibitors of DAX1 repression of SF-1 activated StAR promoter. HEK293T StAR-luciferase reporter, SF-1/DAX-1 repression relief. inhibition, % at 6.8 µM. 370,000 tested, 1.1% active;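 active = inhibition above the mean over all tested compounds plus 3 SD, cut at about 3.6% in these data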;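 note: 0% = DAX-1 cells with DMSO and 100% = cells lacking DAX-1 with DMSO; higher inhibition means more luminescence from relief of DAX-1 repression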
ssDAF-12 act = activates DAF-12 receptor from parasite S. stercoralis | HEK293 ssDAF-12/GRIP1 lit1-tk-luc reporter, luminescence; % of 3 µM dafachronic acid response | activation, % at 6.8 µM | 370,000 tested, 1% active;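 active = activation above the mean over all tested compounds plus 3 SD, cut at about 0.9% in these data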;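 note: 0% = DMSO-only wells and 100% = 3 µM delta7-dafachronic acid wells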
GAA850 FXN act = activators of GAA850 frataxin (FXN) promoter | HEK293 lucGAA850 FXN promoter luciferase reporter, 24 h; percent of 10 µM SAHA response | 360,000 tested, 0.56% active | activation, % at 6 µM | AID 540364;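 active = activation above the average of all compounds screened plus 3 SD, cutoff fixed separately per campaign, cut at about 7.5% in these data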;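 note: 0% = DMSO wells and 100% = 10 µM SAHA wells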
hcDAF12 agonist = activates DAF-12 receptor from parasite H. contortus; activation, % at 6.8 µM; 370,000 tested, 1.4% active; HEK293 hcDAF-12 lit1-tk-luc reporter, luminescence; 0% DMSO, 100% Δ7-dafachronic acid;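 active = activation above the mean of all tested compounds plus 3 SD, cut at about 5.5% in these data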;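 note: 100% = response to 3 µM Δ7-dafachronic acid high control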
DAX1 inh-2 = NR0B1 (DAX1) inhibition; P51843; HEK293 Gal4-DAX1 luciferase reporter, luminescence; inhibition, % at 6.75 µM; 340,000 tested, 0.99% active;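 active = inhibition above the mean over all tested compounds plus 3 SD, cut at about 4.2% in these data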;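 note: 0% = DAX1-transfected cells with DMSO and 100% = empty-vector control cells with DMSO; inhibition shows as a rise in luminescence from relieved DAX1 repression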
Target sequence (P51843 207-470 limits assumed): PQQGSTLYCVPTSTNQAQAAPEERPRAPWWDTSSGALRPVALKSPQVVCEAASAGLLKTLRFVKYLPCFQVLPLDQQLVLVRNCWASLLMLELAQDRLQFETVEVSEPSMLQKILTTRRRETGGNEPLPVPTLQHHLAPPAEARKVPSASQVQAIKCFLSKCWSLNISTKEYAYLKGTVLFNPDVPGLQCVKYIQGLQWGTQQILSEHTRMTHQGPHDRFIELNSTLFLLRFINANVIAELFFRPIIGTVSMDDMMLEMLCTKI
GAA30 counter = activates GAA30 frataxin promoter, counter-screen for GAA850 activators; shares compounds with GAA850 FXN act; HEK293 lucGAA30 FXN promoter luciferase, 24 h; DMSO = 0%, 5 µM ipriflavone = 100%; activation, % at 6 µM; 1,900 tested, 66% active;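 active = mean activation above the mean of solvent-only control wells plus 3 SD, cut at about 22% in these data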;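 note: counterscreen of GAA850 promoter hits where activity marks nonselective or luminescence artifacts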
GAA850 confirm = GAA850 FXN promoter activation confirmation | shares compounds with GAA850 FXN act | HEK293 lucGAA850 FXN promoter luciferase reporter, 24 h; 100% = activation by SAHA | activation, % at 6 µM | 1,900 tested, 86% active | AID 588351;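 active = mean activation above a set limit taken from the primary screen, cut at about 8% in these data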;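 note: 0% = DMSO wells and 100% = 10 µM SAHA wells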
Numbers without * were called inactive; . = no result given.

SMILES	hgDAF12 agonist	DAX1 inh-1	ssDAF-12 act	GAA850 FXN act	hcDAF12 agonist	DAX1 inh-2	GAA30 counter	GAA850 confirm
O=P(c1ccccc1)(c1ccccc1)c1cnc2ccccn12	-1	.	-1	.	-2	.	.	.
COc1cc(OC)cc(C(=O)Oc2ccc(/C=N/Nc3nc4ccccc4s3)cc2OC)c1	-5	0	0	8.0*	2	3	116*	36*
COC(=O)C[C@H]1CC[C@@H]2[C@@H](COc3ccc(NC(=O)Nc4ccccc4OC)cc3C(=O)N2C)O1	0	0	-1	.	-3	.	.	.
COc1ccccc1-c1ccc2c(c1)C(C)(Cc1cccc(C#N)c1)C(=O)N2 (stereo unspecified)	0	-1	-1	11*	0	.	10	8.1*
CC[C@@]1(C(=O)OC)N[C@H](CN(C)C(=O)Nc2ccc(C)cc2)[C@@H]2C(=O)N(Cc3ccccc3)C(=O)[C@@H]21	1	0	0	15*	-1	0	42*	14*
C/C=C/c1ccc(OCCCCN(C)Cc2ccccc2)c(OC)c1	4	1	-1	9.5*	1	2	16	13*
CCc1noc(C)c1C(=O)N1CCN(CC(=O)OC)CC1	-3	0	-1	.	0	.	.	.
CC(=O)Nc1sc2c(c1-c1nc3ccccc3s1)CCN(C(C)C)C2	.	.	.	34*	.	1	-33	91*
O=C(CCc1ccccc1)N[C@H]1[C@H](OC(=O)c2cnccn2)CCC[C@]12C(=O)N(Cc1ccccc1)c1ccccc12	-1	0	-1	.	0	.	.	.
COc1ccc(-c2nnc(SCC(=O)Nc3ccc(S(=O)(=O)Nc4cc(C)nc(C)n4)cc3)n2-c2ccc(OC)cc2)cc1	0	1	-1	.	1	.	.	.
CCOC(=O)/C(=N\Nc1ccc(OC)cc1)c1csc(Nc2ccccc2)n1	2	-1	-1	11*	1	-1	38*	25*
O=C(CNC(=O)OCc1ccccc1)NC1CCCCCC1	4	1	-1	0	-2	0	.	.
Cc1c(Cc2ccccc2)sc(NC(=O)c2ccco2)c1C(N)=O	9	-1	-1	8.8*	3	0	38*	11*
C[C@H](CO)N1C[C@H](C)[C@H](CN(C)C(=O)c2ccccc2)OCc2ccccc2-c2c(n(C)c3ccccc23)C1=O	-2	-1	-1	8.5*	-1	1	5	5
CCOC(=O)N1CCN(C(=O)c2ccc(CS(=O)(=O)c3ccc(OC)cc3)o2)CC1	-3	0	-1	14*	0	-3	20	7
COc1ccc(NC(=O)Cn2ncc(Cl)c(Cl)c2=O)cc1S(=O)(=O)N1CCOCC1	-1	0	0	7.8*	-1	0	-27	16*
CCn1c(SCc2ccc(C(C)(C)C)cc2)nnc1-c1ccc(C(C)(C)C)cc1	-2	-1	-1	.	1	.	.	.
O=C(Nc1ccc(F)cc1F)C1(c2cccs2)CCOCC1	0	-1	0	-1	-1	4.5*	.	.
Cc1ccc(-n2c(C)c(C)c3c(NCCO)ncnc32)cc1	9	1	0	7.9*	0	3	89*	31*
Cc1cc(C)c(C)c(S(=O)(=O)N2CCSCC2)c1C	-1	0	0	0	0	0	.	.
CCCC(C)(C)C(=O)N1CCC1(C)C(=O)Nc1cccc2ccccc12 (stereo unspecified)	-5	-1	-2	-1	1	.	.	.
CCN(CC)S(=O)(=O)c1cc(NC(=O)Cn2ncc(Cl)c(Cl)c2=O)ccc1C	1	0	-1	12*	-2	0	11	15*
O=C([C@@H]1C[C@H]1c1ccccc1)N1CC[C@H]2[C@H](CCCN2Cc2cc(F)cc(F)c2)C1	-1	-1	-2	.	-2	.	.	.
O[C@H](COc1cccc(F)c1)CN1CCC(C(O)(c2ccccc2)c2ccccc2)CC1	-2	-1	-2	.	-3	.	.	.
CCN(C[C@H]1N[C@@](CC)(C(=O)OC)[C@H]2C(=O)N(Cc3ccccc3)C(=O)[C@@H]12)S(=O)(=O)c1ccc(OC(F)(F)F)cc1	-4	-2	-1	11*	1	0	21	10*
SMILES	hgDAF12 agonist	DAX1 inh-1	ssDAF-12 act	GAA850 FXN act	hcDAF12 agonist	DAX1 inh-2	GAA30 counter	GAA850 confirm
CCc1ccc(-n2c(=O)c3c(C)c(C)sc3n(CC(=O)NCC3CCCO3)c2=O)cc1 (stereo unspecified)	-1	0	-2	0	-1	-2	.	.
CCCCNC(=O)C[C@H]1C[C@@]2(C(=O)OC)C(=C[C@H](C(C)C)O[C@@H]2C2CC2)N(Cc2cccc3ccccc23)C1=O	0	-1	-1	.	-3	.	.	.
Cc1ccc(C=Nn2c(-c3n[nH]c4c3CCC4)n[nH]c2=S)o1	2	1	-1	.	-1	.	.	.
Cc1ccc(N2C(=O)N3[C@H](c4cccc(C)c4)[C@@H]4C(=O)N(Cc5ccccc5)C(=O)[C@@H]4[C@]3(C)C2=O)cc1	1	0	-1	7.6*	0	0	18	8.5*
Cn1c(CNc2ccc(O)cc2)nc2ccccc21	-1	0	0	8.3*	0	1	86*	26*
O=C(CCC(=O)N1CCSc2ccccc21)NC1CCCCC1	0	1	0	8.0*	-1	1	14	5
O=C(Cn1ncc2c3ccccc3n(Cc3ccccc3)c2c1=O)NCCCN1CCCC1=O	0	0	0	1	-3	1	.	.
CCOC(=O)c1cnc2cc3c(cn2c1=O)CCCC3	7	1	-1	8.2*	1	1	98*	34*
Cc1cc(C)cc(C(=O)OCCCN(C)C2CN(Cc3cn(Cc4ccccc4C(F)(F)F)nn3)S(=O)(=O)C2)c1 (stereo unspecified)	-1	-3	-2	.	-3	.	.	.
CCN(c1ccccc1)S(=O)(=O)c1ccc(OC)c(NC(=O)c2cc(Cl)ccn2)c1	-2	-1	-1	-1	-1	0	.	.
Cc1noc(C)c1CSCC(=O)Nc1cc(Cl)ccc1N1CCCCC1	-3	0	-1	1	0	1	.	.
COc1ccc(-c2c(Cc3ccccc3)nc(NC(=O)c3ccccc3)n2C)cc1	0	0	-1	.	-1	.	.	.
